Bioassay records as filed in PubChem.
The entries come from a sample that favours hits as a whole.
ALOX12 inh – blocks human arachidonate 12S-lipoxygenase | P18054 | AID 1671190 | purified 12hLO, xylenol orange hydroperoxide absorbance | 580,000 tested, 1.1% active | Potency, µM (highest dose often 108 µM), usual class: inhibitors
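Purified human 12hLO (150 nM final) in 25 mM Hepes, 0.01% Triton X-100, pH 7.0 was preincubated 15 min at room temperature with compound. Then 40 uM arachidonic acid was added, 30 min. Hydroperoxide was read by Fe-XO absorbance ratio 573/405 nm.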
Glioma ERSR ind – induces the endoplasmic reticulum stress response in human glioma cells | Potency, µM, most hits filed as activators | U87-MG GRP78 promoter luciferase reporter, 16 h | AID 602332 | 420,000 tested, 0.02% active; further: series mostly up to about 76 µM; nearly all actives have a fitted effect of over 35% in size
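Stably transfected U87-MG human glioma cells carrying a GRP78-based luminescent sensor were seeded at 1000 cells/well, pin-dosed with compounds and incubated 16 h. Luciferase reagent was then added, and end-point luminescence was read after 10 min at room temperature.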
G9a block – inhibitors of human histone lysine methyltransferase G9a; 350,000 tested, 8.8% active; Potency, µM (top dose mostly 102 µM), hits mostly inhibitors; G9a H3K9 monomethylation, AlphaScreen, 2 h; Q96KQ7; further: nearly all actives have a fitted effect of over 75% in size
Target sequence (Q96KQ7 913-1193 limits assumed): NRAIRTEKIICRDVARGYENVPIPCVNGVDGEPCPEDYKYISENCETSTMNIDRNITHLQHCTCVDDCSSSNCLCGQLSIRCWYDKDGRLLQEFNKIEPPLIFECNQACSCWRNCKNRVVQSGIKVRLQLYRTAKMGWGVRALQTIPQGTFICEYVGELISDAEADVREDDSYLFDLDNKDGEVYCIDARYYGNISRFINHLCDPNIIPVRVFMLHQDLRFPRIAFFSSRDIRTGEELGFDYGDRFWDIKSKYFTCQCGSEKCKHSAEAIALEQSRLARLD
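Step 1: enzyme (final 20 nM) with compound, 15 min RT. Step 2: substrate peptide 500 nM and SAM 20 uM, 2 h RT. Step 3: anti-H3K9me1 antibody and AlphaScreen beads, 10 min, then plate read.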
VDR inhibitor – inhibitors of human vitamin D receptor; P11473; 400,000 tested, 0.93% active; Potency, µM, usual class: inhibitors; AID 504847; VDR-SRC2-3 peptide fluorescence polarization, 2 h
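The screen uses fluorescence polarization to detect compounds that interfere with recruitment of the SRC2-3 coactivator peptide to VDR; plates are read after 2 h at room temperature.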
Sfp PPTase inh – Sfp phosphopantetheinyl transferase inhibition | Potency, µM, usual class: inhibitors | Q9F4F7 | Biochemical Sfp PPTase activity, qHTS | 310,000 tested, 3.5% active;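 further: the enzyme is Sfp with the accession as filed and its product quenches rhodamine fluorescence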
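Fluorescence-quenching assay: 15 nM Sfp-PPTase preincubated 15 min at room temperature with compound, then 5 uM rhodamine-CoA and 12.5 uM BHQ-2-labelled YbbR peptide added. Fluorescence (ex 525/em 598 nm) read at start and after 30 min; difference gives rate.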
Large screens that a line does not name were inactive; ! = not confirmed by another sample. The call rests on the fitted dose curve; in most records, active means well fitted curve in the direction sought with a large enough effect; inconclusive means small, poorly fitted or top-dose-only effect, or another doubt; inactive means no such curve, though single readings can be large; an effect the other way counts as inactive or inconclusive.

N#Cc1c(N2CCN(CC(=O)Nc3ccccc3)CC2)nc(-c2ccco2)c2c1CCC2	none (no result: Glioma ERSR ind, G9a block, VDR inhibitor, Sfp PPTase inh)
CCOC(=O)c1c(C)oc2ncn(Cc3noc(-c4cccs4)n3)c(=O)c12	none (no result: Glioma ERSR ind, G9a block, VDR inhibitor, Sfp PPTase inh)
O=C(CSc1nccn1-c1ncc(C(F)(F)F)cc1Cl)c1ccc(Cl)cc1	VDR inhibitor 45µM
CS(=O)(=O)N(Cc1cccc(CN(C(C(=O)O)c2ccccc2)S(C)(=O)=O)c1)C(C(=O)O)c1ccccc1 (stereo not drawn)	G9a block 32µM, VDR inhibitor inconclusive, Sfp PPTase inh inconclusive
COc1cccc(C(=O)Nc2nnc(S(=O)(=O)N(C)Cc3ccccc3)s2)c1	none
O=C(NCCCN1CCCC1=O)c1ccc2c(c1)NC(=O)C(N1CCOCC1)S2 (stereo not drawn)	Sfp PPTase inh 71µM
CC(C)(C)OC(=O)N/N=C/c1c(Cl)cccc1Cl	none (no result: Glioma ERSR ind, G9a block, VDR inhibitor, Sfp PPTase inh)
Cc1ccc(N2CC(C(=O)NC3CC3)CC2=O)cc1Cl (stereo not drawn)	none
CNC(=S)N/N=C/c1ccccc1Cl	none
Cc1cccc(N2C(S)=C(C#N)C(=O)NC2c2cccs2)c1 (stereo not drawn)	ALOX12 inh inconclusive, G9a block 40µM, VDR inhibitor 50µM, Sfp PPTase inh 32µM
CCc1ccc(C(=O)COc2c(C)cc(Br)cc2Cl)cc1	none (no result: Glioma ERSR ind, G9a block, VDR inhibitor, Sfp PPTase inh)
CC(Nc1nc(=S)nc(Nc2ccc(F)cc2)[nH]1)c1ccccc1 (stereo not drawn)	ALOX12 inh inconclusive, VDR inhibitor inconclusive, Sfp PPTase inh 45µM (no result: G9a block)
CCn1c(CCNC(=O)c2ccc(C)cc2)n[nH]c1=S	G9a block inconclusive
NCCSC1CC(=O)N(Cc2ccc(F)cc2)C1=O (stereo not drawn)	G9a block 40µM
COC(=O)c1sc2nc(CSc3nc4ccc(C)cc4[nH]3)[nH]c(=O)c2c1C	G9a block inconclusive
O=C(NCc1ccccn1)c1ccc2c(c1)N(Cc1ccccc1)C(=O)c1ccccc1S2=O (stereo not drawn)	none (no result: Glioma ERSR ind, G9a block, VDR inhibitor, Sfp PPTase inh)
Nc1c(C(=O)O)ccc2c1C(=O)c1ccccc1C2=O	G9a block 35µM
CCOc1ccc(CC(=O)Nc2sc(Cc3ccccc3)cc2C(N)=O)cc1OCC	ALOX12 inh inconclusive, G9a block 2.5µM, VDR inhibitor inconclusive, Sfp PPTase inh 28µM
Cc1ccc(OCc2nc(C3CN(C(=O)CCc4nc5ccccc5s4)C3)no2)cc1	none (no result: Glioma ERSR ind, G9a block, VDR inhibitor, Sfp PPTase inh)
O=C(c1nn(Cc2ccccc2)c(=O)c2ccccc12)N1CCN(c2ccccc2)CC1	none (no result: Glioma ERSR ind, G9a block, VDR inhibitor, Sfp PPTase inh)
O=C(NCc1ccccc1)c1csc2c1CCCCC2	none
O=C(/C=C/c1ccccc1Cl)NCc1ccccc1	none
NC(=O)C1CCN(CC(=O)Nc2cc(S(=O)(=O)N3CCOCC3)ccc2N2CCCC2)CC1	G9a block 20µM (no result: Sfp PPTase inh)
CCS(=O)(=O)Nc1ccc(C2(C(=O)Nc3cccc(F)c3C)CCCCC2)cc1	none (no result: Glioma ERSR ind, G9a block, VDR inhibitor, Sfp PPTase inh)
COCCNC(=O)C[C@@H]1C[C@@H](C(C)C)[C@H](CNS(C)(=O)=O)C=C1C	none (no result: Glioma ERSR ind, G9a block, VDR inhibitor, Sfp PPTase inh)
Fc1ccc(Nc2nc(-c3cccnc3)nc3ccccc23)cc1	ALOX12 inh inconclusive (no result: G9a block)
N#C/C(=C/c1ccc(OC(F)(F)F)cc1)c1nc2ccccc2[nH]1	none (no result: Glioma ERSR ind, G9a block, VDR inhibitor, Sfp PPTase inh)
O[C@]12CCNC[C@H]1CN(Cc1cccc(-c3ccccc3)c1)CC2	none (no result: Glioma ERSR ind, G9a block, VDR inhibitor, Sfp PPTase inh)
COc1ccc(OCCCn2ccnc2)cc1	Sfp PPTase inh inconclusive (no result: ALOX12 inh)
COCCCNC(=O)c1cc(S(=O)(=O)N2CCOCC2)ccc1SCc1cccc(OC)c1OC	G9a block 32µM, Sfp PPTase inh 50µM
COc1ccc(C(=O)NC(=S)N2CCC(C)CC2)cc1	ALOX12 inh inconclusive, G9a block 15.8µM
S=c1[nH]cc(Cc2ccccc2)s1	ALOX12 inh 7.94µM, G9a block 1.78µM, Sfp PPTase inh inconclusive
CCn1c(-n2nc(C)cc2C)nc2c1c(=O)n(CC(=O)C(C)(C)C)c(=O)n2C	none (no result: Glioma ERSR ind, G9a block, VDR inhibitor, Sfp PPTase inh)
Cc1ccccc1N1C(S)=C(C#N)C(=O)NC1c1ccco1 (stereo not drawn)	ALOX12 inh inconclusive, VDR inhibitor 79µM, Sfp PPTase inh 13µM (no result: G9a block)
CCCN(Cc1ccccc1)Cc1cc(=O)oc2ccc(OC)cc12	none (no result: Glioma ERSR ind, G9a block, VDR inhibitor, Sfp PPTase inh)
CC(Sc1ncn[nH]1)C(=O)c1c(N)n(C)c(=O)n(C)c1=O (stereo not drawn)	G9a block inconclusive (no result: Sfp PPTase inh)
Cc1nc2nc(C)c(NS(=O)(=O)c3ccc(Cl)cc3)c(=O)n2[nH]1	G9a block inconclusive
CSCCC(NC(=O)c1ccccc1Cl)C(=O)Nc1cccc(S(=O)(=O)N2CCCC2)c1 (stereo not drawn)	G9a block 45µM (no result: Sfp PPTase inh)
Oc1ccc(-c2csc(Nc3ncccn3)n2)c(O)c1	Sfp PPTase inh 50µM
c1ccc(N2CCN(c3ncnc4sc5c(c34)CCC5)CC2)cc1	none
COc1cc(C(=S)N2CCCC2)cc(OC)c1OS(=O)(=O)c1ccc(NC(C)=O)cc1	ALOX12 inh inconclusive, G9a block 31.6µM, VDR inhibitor inconclusive, Sfp PPTase inh 35.5µM
COc1ccc(C2C(C(=O)OCC(=O)N3CCCCC3)CCC(=O)N2c2ccc(OC)cc2)cc1 (stereo not drawn)	G9a block 45µM
CC1=CCCC(C)(C)C12CCC(C)O2 (stereo not drawn)	none (no result: Glioma ERSR ind, G9a block, VDR inhibitor, Sfp PPTase inh)
NCc1ccccc1OC(F)F	none (no result: Glioma ERSR ind, G9a block, VDR inhibitor, Sfp PPTase inh)
